# From article PMC5540273 (PLoS ONE, 2017)
# “And” between values parts separate entries of the source, which are not always exact repeats. Equal entries are not always repeated. Where two headings read alike, the source gives them in different places.
# Tests used:
# PRKCI = conditions: concentration: 1 μM, replicates: in singlicate, n = 1
# PRKCQ = conditions: concentration: 1 μM, replicates: in singlicate, n = 1
# PRKD1 = conditions: concentration: 1 μM, replicates: in singlicate, n = 1
# PRKD2 = conditions: concentration: 1 μM, replicates: in singlicate, n = 1
# PRKD3 = conditions: concentration: 1 μM, replicates: in singlicate, n = 1
# PRKG1 = conditions: concentration: 1 μM, replicates: in singlicate, n = 1
# PRKG2 = conditions: concentration: 1 μM, replicates: in singlicate, n = 1
# PRKR = test system: T1, PRKR; conditions: concentration: 1 μM, replicates: in singlicate, n = 1
# T1 construct: gene EIF2AK2
# PRKX = conditions: concentration: 1 μM, replicates: in singlicate; n = 1
# PRP4 = conditions: concentration: 1 μM, replicates: in singlicate, n = 1
# PYK2 = test system: T2, PYK2; conditions: concentration: 1 μM, replicates: in singlicate, n = 1
# T2 construct: gene PTK2B
# QSK = conditions: concentration: 1 μM, replicates: in singlicate; n = 1
# RAF1 = conditions: concentration: 1 μM, replicates: in singlicate, n = 1
# RET = conditions: concentration: 1 μM, replicates: in singlicate, n = 1
# RIOK1 = conditions: concentration: 1 μM, replicates: in singlicate, n = 1
# RIOK2 = conditions: concentration: 1 μM, replicates: in singlicate; n = 1
# RIOK3 = conditions: concentration: 1 μM, replicates: in singlicate, n = 1
# RIPK1 = conditions: concentration: 1 μM, replicates: in singlicate, n = 1
# RIPK2 = conditions: concentration: 1 μM, replicates: in singlicate, n = 1
# RIPK4 = conditions: concentration: 1 μM, replicates: in singlicate, n = 1
# 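Also: KINOMEscan kinase panel screen.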
structure (smiles),measurement,setting,value
Cc1c(Cn2c(C)nn3c(=O)cc(N4CCOC(C)C4)nc23)cccc1C(F)(F)F (stereo not drawn) [GSK2344444],%Inh,PRKCI,0%
same,%Inh,PRKCQ,0%
same,%Inh,PRKD1,0%
same,%Inh,PRKD2,0%
same,%Inh,PRKD3,22%
same,%Inh,PRKG1,14%
same,%Inh,PRKG2,0%
same,%Inh,PRKR,0%
same,%Inh,PRKX,3%
same,%Inh,PRP4,0%
same,%Inh,PYK2,0%
same,%Inh,QSK,4%
same,%Inh,RAF1,0%
same,%Inh,RET,1%
same,%Inh,RIOK1,27%
same,%Inh,RIOK2,10%
same,%Inh,RIOK3,0%
same,%Inh,RIPK1,0%
same,%Inh,RIPK2,0%
same,%Inh,RIPK4,7%
COc1cc(Nc2nccc(N3CCC(NC(=O)c4cccc(NC(C)=O)c4)C3)n2)cc(OC)c1OC (stereo not drawn) [GSK1379754],%Inh,PRKCI,0%
same,%Inh,PRKCQ,24%
same,%Inh,PRKD1,0%
same,%Inh,PRKD2,0%
same,%Inh,PRKD3,0%
same,%Inh,PRKG1,15%
same,%Inh,PRKG2,0%
same,%Inh,PRKR,0%
same,%Inh,PRKX,27%
same,%Inh,PRP4,20%
same,%Inh,PYK2,14%
same,%Inh,QSK,0%
same,%Inh,RAF1,0%
same,%Inh,RET,29%
same,%Inh,RIOK1,82%
same,%Inh,RIOK2,5%
same,%Inh,RIOK3,61%
same,%Inh,RIPK1,0%
same,%Inh,RIPK2,0%
same,%Inh,RIPK4,28%
CC(=O)Nc1ccc(COc2ccc(Nc3ccnc4cc(-c5ccccn5)ccc34)cc2)cc1.Cl [GW440148],%Inh,PRKCI,15%
same,%Inh,PRKCQ,0%
same,%Inh,PRKD1,18%
same,%Inh,PRKD2,14%
same,%Inh,PRKD3,0%
same,%Inh,PRKG1,0%
same,%Inh,PRKG2,8%
same,%Inh,PRKR,27%
same,%Inh,PRKX,12%
same,%Inh,PRP4,27%
same,%Inh,PYK2,0%
same,%Inh,QSK,0%
same,%Inh,RAF1,5%
same,%Inh,RET,2%
same,%Inh,RIOK1,13%
same,%Inh,RIOK2,0%
same,%Inh,RIOK3,35%
same,%Inh,RIPK1,22%
same,%Inh,RIPK2,93.2%
same,%Inh,RIPK4,19%
CSc1ccc(-c2cc3ncnc(SCC(=O)O)c3s2)cc1,%Inh,PRKCI,0%
same,%Inh,PRKCQ,0%
same,%Inh,PRKD1,18%
same,%Inh,PRKD2,0%
same,%Inh,PRKD3,9%
same,%Inh,PRKG1,0%
same,%Inh,PRKG2,0%
same,%Inh,PRKR,0%
same,%Inh,PRKX,0%
same,%Inh,PRP4,0%
same,%Inh,PYK2,13%
same,%Inh,QSK,0%
same,%Inh,RAF1,0%
same,%Inh,RET,8%
same,%Inh,RIOK1,0%
same,%Inh,RIOK2,0%
same,%Inh,RIOK3,0%
same,%Inh,RIPK1,0%
same,%Inh,RIPK2,0%
same,%Inh,RIPK4,0%
[2H]C([2H])(c1cccc(C(F)(F)F)c1C)n1ccn2c(=O)nc(N3CCOCC3)cc12 [GSK2336394],%Inh,PRKCI,22%
same,%Inh,PRKCQ,9%
same,%Inh,PRKD1,17%
same,%Inh,PRKD2,4%
same,%Inh,PRKD3,27%
same,%Inh,PRKG1,0%
same,%Inh,PRKG2,0%
same,%Inh,PRKR,0%
same,%Inh,PRKX,14%
same,%Inh,PRP4,18%
same,%Inh,PYK2,4%
same,%Inh,QSK,0%
same,%Inh,RAF1,10%
same,%Inh,RET,14%
same,%Inh,RIOK1,23%
same,%Inh,RIOK2,6%
same,%Inh,RIOK3,0%
same,%Inh,RIPK1,0%
same,%Inh,RIPK2,7%
same,%Inh,RIPK4,5%
O=C(NCCCN1CCOCC1)c1cccc(Nc2nccc(Nc3ccc(Oc4ccccc4)cc3)n2)c1 [GW663929],%Inh,PRKCI,12%
same,%Inh,PRKCQ,0%
same,%Inh,PRKD1,13%
same,%Inh,PRKD2,25%
same,%Inh,PRKD3,17%
same,%Inh,PRKG1,0%
same,%Inh,PRKG2,5%
same,%Inh,PRKR,20%
same,%Inh,PRKX,17%
same,%Inh,PRP4,21%
same,%Inh,PYK2,0%
same,%Inh,QSK,0%
same,%Inh,RAF1,0%
same,%Inh,RET,17%
same,%Inh,RIOK1,31%
same,%Inh,RIOK2,23%
same,%Inh,RIOK3,36%
same,%Inh,RIPK1,24%
same,%Inh,RIPK2,100%
same,%Inh,RIPK4,29%
COCCNC(=O)c1ccc(-c2cc(C(=O)NC3CC3)cc(F)c2C)cc1 [GW868318],%Inh,PRKCI,9%
same,%Inh,PRKCQ,2%
same,%Inh,PRKD1,2%
same,%Inh,PRKD2,0%
same,%Inh,PRKD3,0%
same,%Inh,PRKG1,7%
same,%Inh,PRKG2,27%
same,%Inh,PRKR,4%
same,%Inh,PRKX,0%
same,%Inh,PRP4,0%
same,%Inh,PYK2,4%
same,%Inh,QSK,26%
same,%Inh,RAF1,7%
same,%Inh,RET,0%
same,%Inh,RIOK1,0%
same,%Inh,RIOK2,7%
same,%Inh,RIOK3,0%
same,%Inh,RIPK1,0%
same,%Inh,RIPK2,8%
same,%Inh,RIPK4,47%
Cc1cn2c(=O)cc(N3CCOCC3)nc2n1Cc1cccc(Cl)c1Cl [GSK2334006],%Inh,PRKCI,31%
same,%Inh,PRKCQ,28%
same,%Inh,PRKD1,0%
same,%Inh,PRKD2,10%
same,%Inh,PRKD3,18%
same,%Inh,PRKG1,0%
same,%Inh,PRKG2,0%
same,%Inh,PRKR,0%
same,%Inh,PRKX,24%
same,%Inh,PRP4,0%
same,%Inh,PYK2,13%
same,%Inh,QSK,0%
same,%Inh,RAF1,22%
same,%Inh,RET,21%
same,%Inh,RIOK1,56%
same,%Inh,RIOK2,29%
same,%Inh,RIOK3,4%
same,%Inh,RIPK1,0%
same,%Inh,RIPK2,14%
same,%Inh,RIPK4,6%
Cl.Cl.Cl.Fc1ccc(-c2ncn(C3CCNCC3)c2-c2ccnc(Nc3ccccc3)n2)cc1 [SB-238039],%Inh,PRKCI; 1 µM,53% and 34%
same,%Inh,PRKCQ; 1 µM,20% and 50%
same,%Inh,PRKD1; 1 µM,96.5% and 91.3%
same,%Inh,PRKD2; 1 µM,95.3% and 91.8%
same,%Inh,PRKD3; 1 µM,88% and 90.8%
same,%Inh,PRKG1; 1 µM,3% and 0%
same,%Inh,PRKG2; 1 µM,0% and 28%
same,%Inh,PRKR; 1 µM,0% and 3%
same,%Inh,PRP4; 1 µM,32% and 0%
same,%Inh,PYK2; 1 µM,0% and 12%
same,%Inh,RAF1; 1 µM,18% and 8%
same,%Inh,RET; 1 µM,8% and 20%
same,%Inh,RIOK1; 1 µM,11% and 52%
same,%Inh,RIOK3; 1 µM,3% and 32%
same,%Inh,RIPK1; 1 µM,35% and 0%
same,%Inh,RIPK2; 1 µM,76% and 65%
same,%Inh,RIPK4; 1 µM,13% and 42%
